About 83,000 compounds went through this panel and 20% of them were active in at least one assay; those are over-represented in the sample as a whole.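 Compound tested at a single concentration for 48 hours in 96-well plates; a percent growth value below 10 was scored as active.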 A number with no mark means an inactive call. Active and inactive are the calls of the source.
These compounds were tested on MDA-MB-468 breast (assay: NCI-60 one-dose screen, 48 h (100 = growth as untreated, 0 = no growth, -100 = all killed)). Conditions: 10 µM unless noted.

Structure (SMILES)	growth
CCOC(=O)CSc1nc2sc3c(c2c(=O)n1-c1ccc([N+](=O)[O-])cc1)CCCCC3	56.6%
COc1cc(C(F)(F)F)ccc1-c1cc(-c2ccc(F)cc2)n[nH]1	75.6%
COc1cccc(/C=C\C(=O)c2ccccc2)c1	69.4%
COc1ccc(-c2oc3cc(O)c(OC)c(O)c3c(=O)c2OC)cc1O	-26.6% (active)
O/N=C1\CCC2CCCCC2C1 (stereo not given)	105%
COc1ccc(NC(=O)c2sc3c(=O)[nH]c(C(F)(F)F)nc3c2C)cc1	131%
CCOC(=O)C1C(=O)NC(C(=O)OCC)(C(=O)OCC)C1CC (stereo not given)	108%
COc1ccc(C2NC(=O)c3cc4c(cc3N2)OCO4)cc1 (stereo not given)	-1.6% (active)
CC(C)NC(=O)c1cc(-c2ccc(NC(=O)Nc3ccc(F)c(C(F)(F)F)c3)cc2)nc2cccnc12	81.4%
Cn1c(C(=O)c2cccc3ccccc23)nc2ccccc21	-1.13% (active)
COC(=O)/C=C/c1cc(O)c2oc(-c3ccc(O)c(O)c3)c(C(=O)OC)c2c1	26.7%
CCOC(=O)c1ccc(-c2ccc3cc(OC)ccc3c2)nc1C	119%
COc1ccc2nc3cc(Cl)ccc3c(NCCCNCCC(C)O)c2c1 (stereo not given)	-54% (active)
COc1cc(-c2nc3ccccc3o2)cc(CN2CCN(c3ccccc3)CC2)c1O	76.3%
O=C(Nc1ccc(Nc2cc(Nc3ccccc3)ncn2)cc1)Nc1cc(C(F)(F)F)ccc1F	55.3%
COc1ccc(CNCCN2C(=O)c3ccc4c5c(ccc(c35)C2=O)C(=O)N(CCNCc2ccc(OC)cc2)C4=O)cc1	-94.3% (active)
C=C(c1ccc(C(=O)NCCCn2ccnc2)cc1)c1cc2c(cc1C)C(C)(C)CCC2(C)C	-5.41% (active)
CCOC(=O)c1cc2c(n1Cc1cccc(OC)c1)-c1oncc1CCC2	11.9%
COc1ccc(OC)c(Nc2nc3nonc3nc2Nc2cc(OC)ccc2OC)c1	63.1%
Cc1cnc(N)nc1OCC(C)(C)CNC(=O)c1cccc(-c2ccc(S(=O)(=O)Nc3ccc4c(c3)N(C(=O)C3CC3)CCC4)cc2)c1	22.6%
C=CC(=O)N[C@@H](Cc1ccc(-c2cc(Cl)cc(Cl)c2)cc1)[C@@H](O)[C@H](O)C(=O)O	101%
COc1ccc(-c2nn(-c3ccc(NC(=O)c4ccc(Cl)c(C(F)(F)F)c4)cc3)cc2-c2ccncc2)cc1Cl	9.51% (active)
O=C(c1ccccc1)c1ccco1	118%
CC1COCC(C)N1C1=C(Cl)C(=O)c2ccccc2C1=O (stereo not given)	-92% (active)
COc1ccc2c(c1)N(CCO)C1=C(C(=O)OC1)C2c1ccc(OC)c(OC)c1 (stereo not given)	0.0938% (active)

— PubChem BioAssay (NCI)
